Publication PMC4336329 (PLoS ONE, 2015)
In all, about 310,000 compounds went through this assay and about 14,000 (4.5%) showed an effect of 50% or more. The effect is printed as a negative number. The entries come from a sample that favours strong results as a whole.

What follows are compounds tested against human ether-à-go-go-related gene (hERG) potassium channel (human, UniProt Q12809) (assay: primary screen, population patch clamp on CHO cells stably expressing hERG; higher = less effect of the substance).
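Note: peak tail current of the secondary pulse compared with the same well before compound.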

human ether-à-go-go-related gene (hERG) potassium channel, sequence (Q12809 whole entry, looked up): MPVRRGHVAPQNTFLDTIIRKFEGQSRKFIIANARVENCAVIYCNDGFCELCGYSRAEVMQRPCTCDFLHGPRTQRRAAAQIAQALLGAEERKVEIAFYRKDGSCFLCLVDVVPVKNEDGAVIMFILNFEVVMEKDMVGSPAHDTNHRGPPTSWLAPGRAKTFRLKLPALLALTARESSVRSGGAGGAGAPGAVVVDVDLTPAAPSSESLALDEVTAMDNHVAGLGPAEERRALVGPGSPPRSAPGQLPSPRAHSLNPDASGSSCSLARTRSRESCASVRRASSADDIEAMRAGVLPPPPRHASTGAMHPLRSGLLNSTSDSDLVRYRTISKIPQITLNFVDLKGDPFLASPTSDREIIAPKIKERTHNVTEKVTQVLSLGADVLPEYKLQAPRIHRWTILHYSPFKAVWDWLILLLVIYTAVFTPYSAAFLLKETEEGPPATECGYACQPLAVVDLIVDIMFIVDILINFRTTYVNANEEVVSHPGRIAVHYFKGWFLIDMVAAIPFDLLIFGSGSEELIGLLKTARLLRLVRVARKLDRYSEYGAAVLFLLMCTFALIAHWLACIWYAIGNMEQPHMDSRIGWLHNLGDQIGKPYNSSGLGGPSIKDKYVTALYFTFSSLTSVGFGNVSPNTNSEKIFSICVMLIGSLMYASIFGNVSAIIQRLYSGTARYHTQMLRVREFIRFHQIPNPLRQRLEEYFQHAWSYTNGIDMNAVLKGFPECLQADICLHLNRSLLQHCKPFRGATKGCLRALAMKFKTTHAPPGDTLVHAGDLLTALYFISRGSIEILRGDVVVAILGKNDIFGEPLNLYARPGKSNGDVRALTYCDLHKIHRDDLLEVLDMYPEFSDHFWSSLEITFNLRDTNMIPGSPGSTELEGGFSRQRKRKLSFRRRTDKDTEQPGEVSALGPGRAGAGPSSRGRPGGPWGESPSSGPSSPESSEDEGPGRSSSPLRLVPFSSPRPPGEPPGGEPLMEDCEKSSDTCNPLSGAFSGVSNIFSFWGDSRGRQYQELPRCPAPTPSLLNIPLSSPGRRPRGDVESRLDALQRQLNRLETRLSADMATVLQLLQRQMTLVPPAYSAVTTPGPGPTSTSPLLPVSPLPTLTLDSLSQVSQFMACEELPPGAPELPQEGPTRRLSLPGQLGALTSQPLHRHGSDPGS

Row | Structure (SMILES) | hERG current change (%, negative = inhibition) at 10uM
1 | COC(=O)C1=C(C(=O)OC)[C@@H]2N(C)c3ccc(OC)cc3[C@@]23C[C@@H](C(=O)OC)N(C(=O)c2ccco2)C3=N1 | -50.6%
2 | O=C(Nc1ccc(CN2CCOCC2)cc1)c1ccc(-c2ccc(Cl)cc2Cl)o1 | -7.54%
3 | CC1(c2ccc(OC(F)F)cc2)NC(=O)N(CC(=O)Nc2ccc3c(c2)OCO3)C1=O (centres unmarked) | -36.5%
4 | CC(=O)NS(=O)(=O)c1ccc(NC(=O)c2ccc(S(=O)(=O)N3CCCC3)cc2)cc1 | -0.257%
5 | Cn1c(C(=O)NC2CCCCC2)cc2c(=O)n3ccccc3nc21 | 4.32%
6 | COc1ccccc1Oc1ccc(S(=O)(=O)N2CCCCC2)cc1NC(=O)CCNC(C)=O | -55.1%
7 | O=C(Nc1nnc(SCc2ccc(F)cc2)s1)C1Cc2ccccc2CN1C(=O)c1ccco1 (centres unmarked) | -6.55%
8 | CCN(CC)C(=O)CSc1nc2c(sc(=S)n2-c2ccccc2)c(=O)n1Cc1ccco1 | -78.7%
9 | Cc1nnc(NC(=O)C2CCCO2)s1 (centres unmarked) | 3.17%
10 | CN(C)C(=O)C(Sc1ccc(S(=O)(=O)N2CCCC2)cn1)c1ccccc1 (centres unmarked) | -13.4%
11 | CC(=O)Nc1ccc(Nc2nc(-c3c(C)nc4ccccn34)cs2)cc1 | 18.4%
12 | O=C(NCC(c1cccnc1)N1CCN(c2ccc(F)cc2)CC1)c1cccc(Cl)c1 (centres unmarked) | -66.2%
13 | CCCCS(=O)CC(CS(=O)CCCC)OC(=O)c1ccc(C)cc1 (centres unmarked) | -49.2%
14 | Cc1ccccc1NC(=O)CN(C)S(=O)(=O)c1ccc(-c2ccc(=O)[nH]n2)s1 | -78.6%
15 | CC1(C)C2CCC(C2)C1(C)NC(=O)C[N+](C)(C)C.[Cl-] (centres unmarked) | 12.6%
16 | Cn1nc(-c2ccccc2)c(CSc2ccccc2Cl)c1Cl | 6.46%
17 | CCOC(=O)C1(Cc2ccc(OC)cc2)CCN(C(=O)c2cccc3nccnc23)CC1 | -31.4%
18 | COc1ccc(-n2c(Cc3cccn3C)nnc2SCC(=O)N2CCCc3ccccc32)cc1 | -13.9%
19 | Cc1cc(=O)oc2c(C)c(OCC(=O)N3CCN(c4ccccc4)CC3)ccc12 | -24.8%
20 | O=C(c1cccc(S(=O)(=O)Nc2ccccc2Cl)c1)N1CCC1 | -0.443%
21 | CCN(CC(=O)Nc1ccc(NC(C)=O)cc1)C(=O)c1oc2ccccc2c1C | -20.2%
22 | O=C(Nc1ccnn1C1CCN(C/C=C/c2ccc(F)cc2)CC1)C1CCCC1 | -76.2%
23 | Nc1c(CO)nnn1-c1ccccc1 | 4.7%
24 | CCNC(=O)N1CCN(C(=O)NCC)CC1 | 15.7%
25 | O=C(NCCCn1ccnc1)C(Cl)(Cl)Cl | -0.517%
26 | CCCNC(=O)NCc1ccc(N2CCCC2=O)cc1 | 8.43%
27 | CCc1cccc(OCC2Cn3c(nc4c3c(=O)n(C)c(=O)n4C)O2)c1 (centres unmarked) | 3.18%
28 | CCOc1ccc(-c2nnc3ccc(SCC(=O)N4CCCCC4)nn23)cc1 | -5.88%
29 | CC(C)Cn1c(N)c(C(=O)COC(=O)[C@@H]2CCCN2C(=O)c2cccs2)c(=O)n(C)c1=O | -8.74%
